What was measured:
Assay in all cases: DAPPL (digital affinity profiling via proximity ligation, sequencing); 10 mM Tris-HCl pH 7.5, 50 mM NaCl, 1 mM DTT, 4% glycerol, room temperature, 30 min; GST-TFs on glutathione beads, 16-mer random dsDNA library, 0.1% formaldehyde crosslink after washing; high values mean tight binding
Details in all cases: protein: recombinant; tags: N-terminal GST; dsDNA, one strand shown
FLI1 = target: T1, FLI1 (Homo sapiens, UniProt Q01543 1-452)
T1 sequence: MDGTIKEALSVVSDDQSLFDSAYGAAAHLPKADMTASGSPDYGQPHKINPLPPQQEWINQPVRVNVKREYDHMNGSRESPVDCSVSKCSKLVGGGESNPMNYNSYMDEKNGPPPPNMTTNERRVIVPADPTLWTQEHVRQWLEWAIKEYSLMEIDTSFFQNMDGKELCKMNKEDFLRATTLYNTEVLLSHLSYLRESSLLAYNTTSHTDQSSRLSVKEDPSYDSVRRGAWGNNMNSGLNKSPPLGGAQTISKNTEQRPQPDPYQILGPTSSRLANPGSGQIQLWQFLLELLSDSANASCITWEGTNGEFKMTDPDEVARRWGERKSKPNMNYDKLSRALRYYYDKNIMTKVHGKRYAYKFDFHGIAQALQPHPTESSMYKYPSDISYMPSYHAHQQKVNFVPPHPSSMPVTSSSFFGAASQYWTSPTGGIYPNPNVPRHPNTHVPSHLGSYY
Outline: (§1)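 Binding signal is defined as a hexamer's read frequency for one factor over its frequency for the tag-only sample. To obtain reads, GST-fused human transcription factors were expressed in yeast, captured on glutathione beads, barcoded with DNA and pooled with that sample. Pools met 200 nmole of a 16-mer random double-stranded DNA library in Tris/NaCl/DTT/glycerol buffer for 30 min at room temperature before washing, 0.1% formaldehyde crosslinking, proximity ligation (BsaI/T4 ligase, 1 h, 37 °C), PCR and Illumina NextSeq500 sequencing.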

GABPA = target: T2, GABPA (Homo sapiens, UniProt Q06546 1-454)
T2 sequence: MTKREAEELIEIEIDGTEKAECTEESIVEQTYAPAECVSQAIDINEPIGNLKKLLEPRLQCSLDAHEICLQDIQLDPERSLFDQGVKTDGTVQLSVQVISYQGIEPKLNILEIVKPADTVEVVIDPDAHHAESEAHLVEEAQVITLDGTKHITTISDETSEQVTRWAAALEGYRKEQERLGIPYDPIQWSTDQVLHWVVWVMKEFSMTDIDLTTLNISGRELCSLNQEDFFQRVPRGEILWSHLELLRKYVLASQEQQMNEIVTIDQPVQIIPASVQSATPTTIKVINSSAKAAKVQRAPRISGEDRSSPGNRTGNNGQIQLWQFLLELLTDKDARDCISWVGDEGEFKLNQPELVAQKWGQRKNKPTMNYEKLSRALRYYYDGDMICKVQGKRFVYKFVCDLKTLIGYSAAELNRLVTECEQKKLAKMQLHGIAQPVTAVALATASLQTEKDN
Outline: as §1

ERG = target: T3, ERG (Homo sapiens, UniProt P11308 1-479)
T3 sequence: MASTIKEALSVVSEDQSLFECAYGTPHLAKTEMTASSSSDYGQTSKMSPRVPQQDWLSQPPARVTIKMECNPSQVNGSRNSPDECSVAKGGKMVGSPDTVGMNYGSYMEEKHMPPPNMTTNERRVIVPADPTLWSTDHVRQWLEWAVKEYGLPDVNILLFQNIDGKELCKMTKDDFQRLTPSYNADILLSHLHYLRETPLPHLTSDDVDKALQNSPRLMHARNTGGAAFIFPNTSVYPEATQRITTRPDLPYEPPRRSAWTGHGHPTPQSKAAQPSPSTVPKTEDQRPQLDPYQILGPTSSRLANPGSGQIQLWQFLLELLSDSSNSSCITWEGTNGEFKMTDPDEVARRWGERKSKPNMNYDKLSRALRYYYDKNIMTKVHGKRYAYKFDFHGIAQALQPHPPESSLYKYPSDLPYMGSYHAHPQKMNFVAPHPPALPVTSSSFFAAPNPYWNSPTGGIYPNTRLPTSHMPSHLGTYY
Outline: as §1

EHF = target: T4, EHF (Homo sapiens, UniProt Q9NZC4 1-300)
T4 sequence: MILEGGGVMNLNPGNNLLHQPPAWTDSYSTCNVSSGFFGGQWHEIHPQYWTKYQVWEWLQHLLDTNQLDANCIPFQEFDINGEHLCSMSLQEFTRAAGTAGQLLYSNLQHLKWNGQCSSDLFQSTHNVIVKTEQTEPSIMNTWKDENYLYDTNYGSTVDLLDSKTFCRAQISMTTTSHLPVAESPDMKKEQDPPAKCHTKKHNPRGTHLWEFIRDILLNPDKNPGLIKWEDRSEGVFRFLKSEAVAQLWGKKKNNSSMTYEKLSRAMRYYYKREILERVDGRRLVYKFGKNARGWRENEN
Outline: as §1

SPI1 = SPI1 (Homo sapiens, UniProt P17947 1-270)
Outline: as §1

SPIB = SPIB (Homo sapiens, UniProt Q01892 1-262)
Outline: as §1

FEV = target: T5, FEV (Homo sapiens, UniProt Q99581 1-238)
T5 sequence: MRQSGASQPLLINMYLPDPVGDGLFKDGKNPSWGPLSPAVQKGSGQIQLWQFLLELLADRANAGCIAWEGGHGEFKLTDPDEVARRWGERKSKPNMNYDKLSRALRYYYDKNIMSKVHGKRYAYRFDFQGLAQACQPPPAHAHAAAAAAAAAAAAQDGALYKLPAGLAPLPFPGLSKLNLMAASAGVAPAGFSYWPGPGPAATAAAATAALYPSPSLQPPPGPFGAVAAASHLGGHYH
Outline: as §1

ETV5 = ETV5 (Homo sapiens, UniProt P41161 1-510)
Outline: as §1

SPIC = target: T6, SPIC (Homo sapiens, UniProt Q8N5J4 1-248)
T6 sequence: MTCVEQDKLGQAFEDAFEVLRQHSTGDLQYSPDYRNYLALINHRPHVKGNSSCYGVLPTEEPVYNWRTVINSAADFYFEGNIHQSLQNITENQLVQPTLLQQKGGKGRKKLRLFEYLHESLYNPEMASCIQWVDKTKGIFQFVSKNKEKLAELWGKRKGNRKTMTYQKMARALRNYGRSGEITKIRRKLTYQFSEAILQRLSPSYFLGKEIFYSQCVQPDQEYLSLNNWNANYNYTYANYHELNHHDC
Outline: as §1

ELF4 = ELF4 (Homo sapiens, UniProt Q99607 1-663)
Outline: as §1

ETV1 = ETV1 (Homo sapiens, UniProt P50549 1-477)
Outline: as §1

ETV3L = target: T7, ETV3L (Homo sapiens, UniProt Q6ZN32 1-361)
T7 sequence: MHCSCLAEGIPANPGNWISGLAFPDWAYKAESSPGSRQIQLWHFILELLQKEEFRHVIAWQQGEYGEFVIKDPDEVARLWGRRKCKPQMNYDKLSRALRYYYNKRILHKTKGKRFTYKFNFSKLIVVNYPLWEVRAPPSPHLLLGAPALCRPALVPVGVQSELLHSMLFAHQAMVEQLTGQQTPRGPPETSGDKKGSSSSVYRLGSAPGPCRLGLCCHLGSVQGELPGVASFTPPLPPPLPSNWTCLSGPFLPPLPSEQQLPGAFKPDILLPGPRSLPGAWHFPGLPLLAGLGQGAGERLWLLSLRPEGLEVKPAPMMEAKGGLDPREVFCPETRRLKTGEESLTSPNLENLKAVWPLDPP
Outline: as §1

ETV6 = ETV6 (Homo sapiens, UniProt P41212 1-452)
Outline: as §1

ELK1 = target: T8, ELK1 (Homo sapiens, UniProt P19419 1-428)
T8 sequence: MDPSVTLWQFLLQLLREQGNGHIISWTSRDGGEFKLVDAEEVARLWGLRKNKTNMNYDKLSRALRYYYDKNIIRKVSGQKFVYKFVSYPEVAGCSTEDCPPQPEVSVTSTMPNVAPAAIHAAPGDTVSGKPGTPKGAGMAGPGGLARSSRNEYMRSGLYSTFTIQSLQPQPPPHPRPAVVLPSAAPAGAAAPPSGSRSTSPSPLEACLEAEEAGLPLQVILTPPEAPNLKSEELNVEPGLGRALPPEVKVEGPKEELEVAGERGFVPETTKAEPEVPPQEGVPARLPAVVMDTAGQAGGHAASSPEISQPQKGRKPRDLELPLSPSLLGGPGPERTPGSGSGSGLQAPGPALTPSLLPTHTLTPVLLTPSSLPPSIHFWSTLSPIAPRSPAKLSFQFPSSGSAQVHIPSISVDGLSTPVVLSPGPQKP
Outline: as §1

ELK3 = target: T9, ELK3 (Homo sapiens, UniProt P41970 1-407)
T9 sequence: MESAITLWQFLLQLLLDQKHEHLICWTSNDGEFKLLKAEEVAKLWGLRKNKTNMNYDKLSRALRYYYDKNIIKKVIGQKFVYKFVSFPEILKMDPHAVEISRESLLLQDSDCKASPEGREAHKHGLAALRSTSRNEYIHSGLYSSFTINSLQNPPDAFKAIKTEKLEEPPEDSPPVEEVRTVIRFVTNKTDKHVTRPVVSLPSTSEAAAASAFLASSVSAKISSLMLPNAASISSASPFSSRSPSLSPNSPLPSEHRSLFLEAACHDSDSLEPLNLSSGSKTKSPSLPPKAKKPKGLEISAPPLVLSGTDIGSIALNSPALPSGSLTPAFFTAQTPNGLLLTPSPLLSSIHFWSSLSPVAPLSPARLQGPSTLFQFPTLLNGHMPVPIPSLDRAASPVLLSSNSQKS
Outline: as §1

ETS2 = target: T10, ETS2 (Homo sapiens, UniProt P15036 1-469)
T10 sequence: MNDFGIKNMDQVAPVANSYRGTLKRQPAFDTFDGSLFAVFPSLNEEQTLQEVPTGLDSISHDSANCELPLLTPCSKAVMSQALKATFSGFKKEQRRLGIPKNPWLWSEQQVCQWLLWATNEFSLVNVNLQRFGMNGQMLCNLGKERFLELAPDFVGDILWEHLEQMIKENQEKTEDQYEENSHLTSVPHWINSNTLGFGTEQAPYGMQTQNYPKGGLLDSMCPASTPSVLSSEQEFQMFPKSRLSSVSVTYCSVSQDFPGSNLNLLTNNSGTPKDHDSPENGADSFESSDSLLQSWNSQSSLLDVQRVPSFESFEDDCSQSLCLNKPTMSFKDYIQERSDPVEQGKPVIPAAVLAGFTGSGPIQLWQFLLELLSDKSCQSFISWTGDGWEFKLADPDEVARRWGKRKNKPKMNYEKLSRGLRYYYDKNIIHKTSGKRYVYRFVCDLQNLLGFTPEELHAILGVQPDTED
Outline: as §1

SPDEF = target: T11, SPDEF (Homo sapiens, UniProt O95238 1-335)
T11 sequence: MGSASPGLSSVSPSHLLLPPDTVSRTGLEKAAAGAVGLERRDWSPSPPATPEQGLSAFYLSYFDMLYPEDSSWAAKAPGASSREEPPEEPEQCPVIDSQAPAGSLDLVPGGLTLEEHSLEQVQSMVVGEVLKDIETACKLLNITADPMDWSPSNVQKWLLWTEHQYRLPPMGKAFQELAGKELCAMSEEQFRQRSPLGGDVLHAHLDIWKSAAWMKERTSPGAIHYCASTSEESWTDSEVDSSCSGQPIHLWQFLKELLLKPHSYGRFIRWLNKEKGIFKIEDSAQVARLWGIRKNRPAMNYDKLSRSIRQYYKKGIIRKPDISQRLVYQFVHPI
Outline: as §1

ETV3 = target: T12, ETV3 (Homo sapiens, UniProt P41162-2 1-143)
T12 sequence: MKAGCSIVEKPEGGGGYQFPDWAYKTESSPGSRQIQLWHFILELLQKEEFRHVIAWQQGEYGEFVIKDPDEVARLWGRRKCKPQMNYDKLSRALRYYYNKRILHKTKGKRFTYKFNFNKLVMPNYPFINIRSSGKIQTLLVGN
Outline: as §1

ETV5, sequence (P41161 whole entry): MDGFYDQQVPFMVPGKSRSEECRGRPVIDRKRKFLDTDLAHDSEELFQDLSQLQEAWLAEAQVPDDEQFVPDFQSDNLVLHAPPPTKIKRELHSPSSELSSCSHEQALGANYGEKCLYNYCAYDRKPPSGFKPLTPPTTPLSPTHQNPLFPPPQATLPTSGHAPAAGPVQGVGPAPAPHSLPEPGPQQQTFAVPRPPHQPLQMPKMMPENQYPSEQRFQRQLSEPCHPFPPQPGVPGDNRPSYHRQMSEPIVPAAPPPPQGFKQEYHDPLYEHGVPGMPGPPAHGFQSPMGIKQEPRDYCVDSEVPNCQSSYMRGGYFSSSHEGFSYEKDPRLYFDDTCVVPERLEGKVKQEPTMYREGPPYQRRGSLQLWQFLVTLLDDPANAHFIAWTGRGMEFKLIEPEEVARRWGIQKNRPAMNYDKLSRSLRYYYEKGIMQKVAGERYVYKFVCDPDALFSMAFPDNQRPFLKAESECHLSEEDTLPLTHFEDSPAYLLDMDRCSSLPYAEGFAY
SPIB, sequence (Q01892 whole entry): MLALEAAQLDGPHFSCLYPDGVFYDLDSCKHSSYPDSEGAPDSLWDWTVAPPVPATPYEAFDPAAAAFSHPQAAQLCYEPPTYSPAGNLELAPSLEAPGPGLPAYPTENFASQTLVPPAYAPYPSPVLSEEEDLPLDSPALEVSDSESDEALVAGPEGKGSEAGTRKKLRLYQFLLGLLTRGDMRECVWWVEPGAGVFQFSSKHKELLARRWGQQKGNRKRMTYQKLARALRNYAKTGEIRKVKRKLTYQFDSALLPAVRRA
ETV1, sequence (P50549 whole entry): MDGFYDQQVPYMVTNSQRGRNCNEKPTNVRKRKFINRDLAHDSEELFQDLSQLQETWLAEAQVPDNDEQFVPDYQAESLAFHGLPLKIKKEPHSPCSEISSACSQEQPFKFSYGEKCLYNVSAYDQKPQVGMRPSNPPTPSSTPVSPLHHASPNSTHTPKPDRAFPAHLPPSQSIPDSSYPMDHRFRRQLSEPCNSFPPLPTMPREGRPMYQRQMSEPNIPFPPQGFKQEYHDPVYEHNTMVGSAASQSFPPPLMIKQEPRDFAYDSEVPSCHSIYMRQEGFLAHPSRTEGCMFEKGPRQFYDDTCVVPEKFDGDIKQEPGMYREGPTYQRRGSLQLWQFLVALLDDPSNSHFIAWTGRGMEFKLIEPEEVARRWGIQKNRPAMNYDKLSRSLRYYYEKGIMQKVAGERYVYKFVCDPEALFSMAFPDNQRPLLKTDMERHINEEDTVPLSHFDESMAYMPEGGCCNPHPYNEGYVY
ETV6, sequence (P41212 whole entry): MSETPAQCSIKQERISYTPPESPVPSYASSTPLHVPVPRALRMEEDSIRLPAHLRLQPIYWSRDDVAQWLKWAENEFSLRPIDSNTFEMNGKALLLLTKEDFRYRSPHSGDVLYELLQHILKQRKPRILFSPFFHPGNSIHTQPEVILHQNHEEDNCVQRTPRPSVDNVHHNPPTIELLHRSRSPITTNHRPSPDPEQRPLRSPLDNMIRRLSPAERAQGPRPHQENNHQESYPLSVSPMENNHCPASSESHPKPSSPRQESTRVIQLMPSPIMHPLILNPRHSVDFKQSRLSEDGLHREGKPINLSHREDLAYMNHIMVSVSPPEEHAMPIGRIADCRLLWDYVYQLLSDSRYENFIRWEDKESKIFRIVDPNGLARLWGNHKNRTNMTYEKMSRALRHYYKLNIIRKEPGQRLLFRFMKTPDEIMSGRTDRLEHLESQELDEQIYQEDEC
ELF4, sequence (Q99607 whole entry): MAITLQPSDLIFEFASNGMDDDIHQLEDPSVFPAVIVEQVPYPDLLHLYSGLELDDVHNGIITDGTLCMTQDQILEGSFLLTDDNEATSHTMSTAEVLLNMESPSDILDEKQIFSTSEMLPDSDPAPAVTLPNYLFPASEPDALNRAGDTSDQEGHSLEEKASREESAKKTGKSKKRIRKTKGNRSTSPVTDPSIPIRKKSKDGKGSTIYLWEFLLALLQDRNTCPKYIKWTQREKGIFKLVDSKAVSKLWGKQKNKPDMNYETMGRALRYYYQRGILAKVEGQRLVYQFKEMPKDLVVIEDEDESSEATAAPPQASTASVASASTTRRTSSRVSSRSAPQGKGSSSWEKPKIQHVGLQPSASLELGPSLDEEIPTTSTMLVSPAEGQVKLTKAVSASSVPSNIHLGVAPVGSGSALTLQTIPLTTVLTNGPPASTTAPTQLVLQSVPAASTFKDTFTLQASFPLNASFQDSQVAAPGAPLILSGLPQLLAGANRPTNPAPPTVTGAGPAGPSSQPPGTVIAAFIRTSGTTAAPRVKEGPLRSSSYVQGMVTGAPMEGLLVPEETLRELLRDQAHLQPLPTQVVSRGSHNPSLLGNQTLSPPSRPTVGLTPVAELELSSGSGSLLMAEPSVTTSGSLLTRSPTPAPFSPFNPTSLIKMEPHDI

Sequence | binding signal (FLI1) | binding signal (GABPA) | binding signal (ERG) | binding signal (EHF) | binding signal (SPI1) | binding signal (SPIB) | binding signal (FEV) | binding signal (ETV5) | binding signal (SPIC) | binding signal (ELF4) | binding signal (ETV1) | binding signal (ETV3L) | binding signal (ETV6) | binding signal (ELK1) | binding signal (ELK3) | binding signal (ETS2) | binding signal (SPDEF) | binding signal (ETV3)
TGTGGC | 1.05 fold enrichment (6-mer frequency, TF over GST control) | 1.03 fold enrichment (6-mer frequency, TF over GST control) | 1.07 fold enrichment (6-mer frequency, TF over GST control) | 1.02 fold enrichment (6-mer frequency, TF over GST control) | 1.14 fold enrichment (6-mer frequency, TF over GST control) | 1.09 fold enrichment (6-mer frequency, TF over GST control) | 1.13 fold enrichment (6-mer frequency, TF over GST control) | 1.01 fold enrichment (6-mer frequency, TF over GST control) | 1.14 fold enrichment (6-mer frequency, TF over GST control) | 1.02 fold enrichment (6-mer frequency, TF over GST control) | 1.05 fold enrichment (6-mer frequency, TF over GST control) | 1.06 fold enrichment (6-mer frequency, TF over GST control) | 1.19 fold enrichment (6-mer frequency, TF over GST control) | – | – | – | – | –
AACGGA | 1.05 fold enrichment (6-mer frequency, TF over GST control) | – | 1.18 fold enrichment (6-mer frequency, TF over GST control) | 1.13 fold enrichment (6-mer frequency, TF over GST control) | 1.15 fold enrichment (6-mer frequency, TF over GST control) | 1.07 fold enrichment (6-mer frequency, TF over GST control) | 1.35 fold enrichment (6-mer frequency, TF over GST control) | 1.1 fold enrichment (6-mer frequency, TF over GST control) | 1.04 fold enrichment (6-mer frequency, TF over GST control) | – | 1.11 fold enrichment (6-mer frequency, TF over GST control) | 1.01 fold enrichment (6-mer frequency, TF over GST control) | 1.2 fold enrichment (6-mer frequency, TF over GST control) | 1.08 fold enrichment (6-mer frequency, TF over GST control) | 1.13 fold enrichment (6-mer frequency, TF over GST control) | 1.15 fold enrichment (6-mer frequency, TF over GST control) | 1.23 fold enrichment (6-mer frequency, TF over GST control) | 1.08 fold enrichment (6-mer frequency, TF over GST control)
